Compounds with a hit are over-represented: about 4.8% of the library has one in this group of screens.
SMARCA2 act – activators of SMARCA2 function. MG213 cells, MMTV-luciferase reporter, dexamethasone, overnight. hit rate 1% among 370,000. activation, % at 9.1 µM. AID 652017; in the data active = activation above about 7.8%;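 also: 0% = vehicle wells and 100% = reference activator wells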
DAX1 inh-1 – inhibits human nuclear receptor DAX1; P51843; inhibition, % at 6.75 µM; HEK293 Gal4-DAX1 luciferase reporter, luminescence; hit rate 0.99% among 340,000;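 active = inhibition above the mean over all tested compounds plus 3 SD, cut at about 4.2% in these data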;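 also: 0% = DAX1-transfected cells with DMSO and 100% = empty-vector control cells with DMSO; inhibition shows as a rise in luminescence from relieved DAX1 repression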
Target sequence (P51843 207-470 limits assumed): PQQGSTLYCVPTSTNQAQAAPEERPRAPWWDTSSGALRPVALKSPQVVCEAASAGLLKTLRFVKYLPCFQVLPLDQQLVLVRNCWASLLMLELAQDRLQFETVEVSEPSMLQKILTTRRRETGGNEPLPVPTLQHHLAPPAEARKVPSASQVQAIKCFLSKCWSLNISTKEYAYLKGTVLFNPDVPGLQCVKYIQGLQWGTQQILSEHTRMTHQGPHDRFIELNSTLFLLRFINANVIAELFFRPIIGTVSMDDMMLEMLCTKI
hgDAF12 agonist – activates the H. glycines DAF-12 receptor ligand-binding domain; AID 687014; hit rate 1.8% among 370,000; activation, % at 6.8 µM; HEK293 GAL4-hgDAF12 UAS-luciferase reporter, agonist luminescence; normalized to butyrate control;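 active = activation above a cutoff set at the mean of all screened compounds plus 3 SD, cut at about 10% in these data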;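 also: 0% = DMSO wells and 100% = sodium butyrate wells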
hcDAF-12 act – H. contortus DAF-12 activation, primary screen | HEK293 hcDAF-12 lit1-tk-luc reporter, luminescence; 0% DMSO, 100% Δ7-dafachronic acid | activation, % at 6.8 µM | hit rate 1.4% among 370,000 | AID 652067;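 active = activation above the mean of all tested compounds plus 3 SD, cut at about 5.5% in these data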;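 also: 100% = response to 3 µM Δ7-dafachronic acid high control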
DAX1 inh-2 – blocks DAX1 repression of SF-1 activated StAR promoter. HEK293T StAR-luciferase reporter, SF-1/DAX-1 repression relief. inhibition, % at 6.8 µM. hit rate 1.1% among 370,000. AID 652010;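 active = inhibition above the mean over all tested compounds plus 3 SD, cut at about 3.6% in these data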;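 also: 0% = DAX-1 cells with DMSO and 100% = cells lacking DAX-1 with DMSO; higher inhibition means more luminescence from relief of DAX-1 repression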
ssDAF-12 act – activates DAF-12 receptor from parasite S. stercoralis. hit rate 1% among 370,000. AID 652126. activation, % at 6.8 µM. HEK293 ssDAF-12/GRIP1 lit1-tk-luc reporter, luminescence; % of 3 µM dafachronic acid response;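 active = activation above the mean over all tested compounds plus 3 SD, cut at about 0.9% in these data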;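 also: 0% = DMSO-only wells and 100% = 3 µM delta7-dafachronic acid wells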
DAX1 conf – confirmation of human DAX1 (NR0B1) inhibitors; shares compounds with DAX1 inh-2; HEK293T StAR-promoter luciferase reporter, SF-1/DAX-1 repression; inhibition, % at 6.8 µM; hit rate 87% among 2,400; AID 652134;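 active = inhibition above the average of every tested compound plus 3 SD, cut at about 3.8% in these data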;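 also: 0% = DAX-1 cells with DMSO and 100% = no DAX-1 control cells with DMSO; active compounds raise luminescence by relieving repression of the StAR reporter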
SF1 mutant ctr – counter-screen for DAX1 inhibitors: nonselective inhibitors with SF-1 AF2 mutant. HEK293 StAR-luciferase, luminescence. inhibition, % at 6.8 µM. hit rate 78% among 2,400. AID 652136. shares compounds with DAX1 inh-2;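 active = inhibition above the mean of all tested compounds plus 3 SD, cut at about 3% in these data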;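 also: 0% = DAX-1 transfected cells with DMSO and 100% = cells without DAX-1 with DMSO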
LXRb hcDAF ctr – counter-screen for hcDAF-12 agonists: agonists of human LXR-beta; shares compounds with hcDAF-12 act; HEK293 Gal4-LXR tk-luc reporter, luminescence, 24 h; normalized: DMSO 0%, positive control 100%; activation, % at 6.8 µM; 3,400 tested, under 10 active;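 active = mean percent activation of the reporter above a cutoff set as the average over tested compounds plus their standard deviation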
Target sequence (P55055 whole entry, looked up, the tested form may be a part): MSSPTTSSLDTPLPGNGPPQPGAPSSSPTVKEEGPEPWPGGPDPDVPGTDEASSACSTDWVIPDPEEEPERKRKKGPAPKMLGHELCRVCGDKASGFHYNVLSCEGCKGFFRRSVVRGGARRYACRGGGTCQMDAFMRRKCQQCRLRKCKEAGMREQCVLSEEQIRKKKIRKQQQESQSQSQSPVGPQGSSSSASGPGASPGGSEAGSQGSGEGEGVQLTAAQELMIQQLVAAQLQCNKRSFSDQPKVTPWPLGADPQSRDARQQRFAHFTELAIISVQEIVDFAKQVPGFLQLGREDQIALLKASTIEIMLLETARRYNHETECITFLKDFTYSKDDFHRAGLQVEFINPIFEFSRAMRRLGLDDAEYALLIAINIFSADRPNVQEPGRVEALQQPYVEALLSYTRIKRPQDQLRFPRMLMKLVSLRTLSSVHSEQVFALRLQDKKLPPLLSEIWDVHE
hcDAF12 conf – hcDAF-12 agonism, confirmation assay; HEK293 hcDAF-12 lit1-tk-luc reporter, luminescence; % of Δ7-dafachronic acid response; hit rate 61% among 3,400; activation, % at 6.8 µM; shares compounds with hcDAF-12 act;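 active = mean activation across triplicate tests above the threshold derived from the earlier primary screen, cut at about 5.5% in these data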;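 also: 0% = DMSO only wells and 100% = 3 µM Δ7-dafachronic acid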
hgDAF12 ag – confirmation of H. glycines DAF-12 agonists; shares compounds with hgDAF12 agonist; hit rate 80% among 3,300; activation, % at 6.8 µM; HEK293 GAL4-hgDAF12 luciferase reporter, agonist mode; percent of butyrate response;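 active = mean activation over triplicate wells above the hit cutoff derived from the earlier primary screen, cut at about 11% in these data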;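 also: 0% = DMSO low control and 100% = 2 mM sodium butyrate high control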
LXR ag 2 – activates human LXR-beta, counter-screen for DAF-12 agonists. shares compounds with hgDAF12 agonist. HEK293 Gal4-LXR luciferase reporter, 24 h. activation, % at 6.8 µM. 3,300 tested, under 10 active. AID 743051;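 active = mean activation of the triplicate above a set limit carried over from the primary screen, none filed active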
An asterisk follows results filed as active.

How did O=C(Nc1ncccc1O)c1ccc2c(c1)OCO2 do in these assays?
SMARCA2 act: 3; DAX1 inh-1: 4; hgDAF12 agonist: 37*; hcDAF-12 act: 4; DAX1 inh-2: 17*; ssDAF-12 act: 0; DAX1 conf: 27*; SF1 mutant ctr: 14*; hgDAF12 ag: 39*; LXR ag 2: 0

What do the screens show for `CCOc1ccc(NC(=O)c2csc3c2CCCC3)cc1`?
SMARCA2 act: 4; DAX1 inh-1: 1; hgDAF12 agonist: 18*; hcDAF-12 act: 5.6*; DAX1 inh-2: 7.1*; ssDAF-12 act: 0; DAX1 conf: 12*; SF1 mutant ctr: 7.7*; hgDAF12 ag: 16*; LXR ag 2: 1

How did COCCCNc1ccn2nc(-c3ccc(Cl)cc3)cc2n1 do in these assays?
SMARCA2 act: -1; hgDAF12 agonist: 14*; hcDAF-12 act: 8.0*; DAX1 inh-2: 7.3*; ssDAF-12 act: 0; DAX1 conf: 10*; SF1 mutant ctr: 7.3*; LXRb hcDAF ctr: 1; hcDAF12 conf: 6.5*; hgDAF12 ag: 21*; LXR ag 2: 1

What do the screens show for `CCn1c(/C=C/c2ccccc2[N+](=O)[O-])nc2ccccc2c1=O`?
SMARCA2 act: -4; DAX1 inh-1: 0; hgDAF12 agonist: -1; hcDAF-12 act: -1; DAX1 inh-2: -1; ssDAF-12 act: -1

What do the screens show for `CC1(C)CC(=O)c2c(O)cc(OCc3ccc(Br)cc3)cc2O1`?
SMARCA2 act: 4; DAX1 inh-1: 4; hgDAF12 agonist: 14*; hcDAF-12 act: 5; DAX1 inh-2: 4.6*; ssDAF-12 act: 0; DAX1 conf: 13*; SF1 mutant ctr: 8.9*; hgDAF12 ag: 9; LXR ag 2: 1

How did COc1cccc(CNC(=O)c2cccc(NC(=O)C3=C(C)OCCS3)c2)c1 do in these assays?
SMARCA2 act: -2; DAX1 inh-1: -1; hgDAF12 agonist: -4; hcDAF-12 act: 0; DAX1 inh-2: -1; ssDAF-12 act: -1

What do the screens show for `Cc1c(NC(=O)CSc2nccn2C)c(=O)n(-c2ccccc2)n1C`?
SMARCA2 act: 0; DAX1 inh-1: -1; hgDAF12 agonist: 0; hcDAF-12 act: 0; DAX1 inh-2: 0; ssDAF-12 act: -1

What do the screens show for `CCC(=O)N1CCc2cc(Br)c(S(=O)(=O)N3CCC(C(=O)NC(C)(C)C)CC3)cc21`?
SMARCA2 act: -1; hgDAF12 agonist: -1; hcDAF-12 act: -1; DAX1 inh-2: -1; ssDAF-12 act: 0

What do the screens show for `Cc1ccc(NC(=O)/C(Cl)=C/c2ccccc2)cc1C`?
SMARCA2 act: 3; DAX1 inh-1: 2; hgDAF12 agonist: 20*; hcDAF-12 act: 9.7*; DAX1 inh-2: 7.0*; ssDAF-12 act: 1.0*; DAX1 conf: 20*; SF1 mutant ctr: 8.2*; LXRb hcDAF ctr: 2; hcDAF12 conf: 8.4*; hgDAF12 ag: 21*; LXR ag 2: 1

What do the screens show for `CCOc1ccc(-c2ccc(SCC)nn2)cc1`?
SMARCA2 act: 5; DAX1 inh-1: 0; hgDAF12 agonist: 24*; hcDAF-12 act: 5; DAX1 inh-2: 7.9*; ssDAF-12 act: 0; DAX1 conf: 14*; SF1 mutant ctr: 6.7*; hgDAF12 ag: 19*; LXR ag 2: 1

How did CN(C)c1ccc2c(=O)c3ccccc3oc2n1 do in these assays?
SMARCA2 act: 2; hgDAF12 agonist: 13*; hcDAF-12 act: 7.9*; DAX1 inh-2: 7.8*; ssDAF-12 act: 0; DAX1 conf: 13*; SF1 mutant ctr: 5.9*; LXRb hcDAF ctr: 1; hcDAF12 conf: 8.4*; hgDAF12 ag: 22*; LXR ag 2: 1

What do the screens show for `Cc1ccc(/C=N/Nc2ccc(C(=O)O)cc2)o1`?
SMARCA2 act: 5; DAX1 inh-1: 3; hgDAF12 agonist: 16*; hcDAF-12 act: 6.3*; DAX1 inh-2: 4.6*; ssDAF-12 act: 1; DAX1 conf: 8.4*; SF1 mutant ctr: 6.6*; hgDAF12 ag: 13*; LXR ag 2: 0

What do the screens show for `O=C(Nc1nc(Cc2ccccc2)c(-c2ccccc2)n1Cc1ccccc1)c1ccccc1`?
SMARCA2 act: -5; hgDAF12 agonist: 0; hcDAF-12 act: 0; DAX1 inh-2: 1; ssDAF-12 act: -1

Results for O=C1CCCCC1CCS(=O)(=O)NCc1ccccc1 (configuration not stated) ?
SMARCA2 act: -2; hgDAF12 agonist: 1; hcDAF-12 act: 1; DAX1 inh-2: 1; ssDAF-12 act: -1

What do the screens show for `Cc1[nH]c(=O)c(C(=O)c2ccccc2O)cc1C(=O)O`?
SMARCA2 act: 3; DAX1 inh-1: 0; hgDAF12 agonist: 0; hcDAF-12 act: -2; DAX1 inh-2: 0; ssDAF-12 act: -1

Results for CCCCCCc1ccc(NC(=O)[C@@H]2CC=C[C@@H]3CCN(Cc4ccccc4)C(=O)[C@@H]32)cc1 ?
hgDAF12 agonist: 2; hcDAF-12 act: -2; ssDAF-12 act: -1

Bioassay records (PubChem BioAssay)
